Sensor-assay potency score (higher = more potent) data for 40 sequences are collected here from the OligoGym collection.
Also: reference of the scale not given here.

The first assay deals with FAM194A. Description: pooled miR-30 sensor sort-seq; sequence = guide strand. To be noted: shRNA.
Turning to TAGAAATCTTGTCTTGTTCTAA, the sensor-assay potency score (higher = more potent) was 0.351. TAGAATATTTGTGTTGTCCCAT: the sensor-assay potency score (higher = more potent) turned out to be 0.0372.

Sequence TTATTGTCTTCATTATATCTTG showed a sensor-assay potency score (higher = more potent) of -0.455. Sequence TTAAGCGCTTTGAATCATCTTC came in with a sensor-assay potency score (higher = more potent) of -0.166. Still for that read-out and setting: to TACAATGTCATCAATTATCTGT belongs 0.418; to TTATATCTTGCTTTATACCAGA, -0.69.

A further assay deals with FAM203A. The description is as above. To be noted: shRNA.
Sequence AGGTCCAAGCAACCACTCGTGA yielded a sensor-assay potency score (higher = more potent) of -1.79. Still for that read-out and setting: the value for TTGCAGTGGTTTTCTGTCCAGT was -0.715; that for TTCAACAAGCATCTTGCGGATG was -0.806; that for TAGCCGGGCGTGCACAGCGCGC was -1.89. The same measure, in the same setting: to TGGACCACGCACCTGTCGGGGT belongs -1.1; to TCTTGCGGATGTCTGCATCAGG, -1.13. In turn, ATGGCTTCAACAAGCATCTTGC gave a sensor-assay potency score (higher = more potent) of -0.247. Same read-out and setting: to TCCAACTGCTCCTGCTCCCTGC belongs -0.834. Same read-out and setting: to TGCAAGTCGACAGGCAGCCGTT belongs -1.26; to TGCATCAGGTTCTCGCTGCTTG, -0.383; to TGATGTCGGTGCTCGAAGCAGC, -0.572.

In another assay the target is FAM22D. Described as above. To be noted: shRNA.
The sequence TAAGACCCAGAGAGTGACCTGG registered a sensor-assay potency score (higher = more potent) of -0.135. The same measure, in the same setting: to TTTGAAAGTAAACAGGTTCCTG belongs -0.0805; to TGTTCTGTCACCAGAGGTGTGC, -0.395; to TTCGGTGTCAGGACTCTGGGGA, 0.265. The same measure, in the same setting: to TCTCATAGACACTCCTGGGGTT belongs 0.0703; to TTGGTGACGAAGTCTTTCTGGG, -0.0512; to TTCTCATAGACACTCCTGGGGT, -0.655. Turning to TTGAAAGTAAACAGGTTCCTGG, the sensor-assay potency score (higher = more potent) was -0.42. Same read-out and setting: to TACTCCTGCACCACTTCTGGGG belongs -0.442; to ATGAATGACGGCCTCCACCTTG, -1.02. On the same count and under the same terms, the value for TGGTCTCTGCTGGTCTCTGGGG was -1.54; that for AATTCTTCCAGGAATTGGGGAT was -0.511. Same read-out and setting: to TAAGACCAAGGTCTGCGCCTGA belongs -0.117; to TGAGGAAGCACGAAAGCGCTTC, -0.41; to TTGGTCTCTGCTCGCCGGTGGG, -1.33.

For TTAGACAGCACCAGAGGGCCGC, the sensor-assay potency score (higher = more potent) was -0.28. Same read-out and setting: to TTCCACAATGAGAAAAGCCAAG belongs -1.63; to AAGTTAGACAGCACCAGAGGGC, -0.454.

For a further assay, the target named is FAM22F. The description is as above. The note with it: shRNA.
In turn, TGACAGGAGACTCTCCAGGGAG gave a sensor-assay potency score (higher = more potent) of -0.895. Still for that read-out and setting: the value for TTCTTGGACTTGCTGGCAGGAG was -0.948. Same read-out and setting: to TCTCTCGCTGCTTCTTGGCCAG belongs -0.748; to AAGCACAGCAGGGTCTTCGGAC, -0.95; to TTGACAGGAGACTCTCCAGGGA, -0.14.
